# Laboratory results: PubChem BioAssay (EPA / NIEHS)
# Results filed as inconclusive are left out. Where a structure was tested more than once in an assay, its records may differ in their call. Activity calls are given as the source filed them. Rule for the calls, unless noted: active = hit-call score of the fitted dose curve at least 0.9, where 1 is the maximum; inconclusive = response in the unintended direction; inactive = score below 0.9.
# Tests used:
# [1] = UKN4_HCS_LUHMES_cell_viability: Viability Assessment in the University of Konstanz (UKN) Leist Lab Neurite Outgrowth Assay in human LUHMES cells (UKN4) (AID 2284232; active = hit-call score of the fitted dose curve at least 0.9, where 1 is the maximum; inactive = score below 0.9)
# How it was run: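 Fluorescence intensity from high-content imaging of Hoechst H-33342/calcein-AM-stained cells served as the viability read-out. Human LUHMES precursors were differentiated 2 days, replated and treated 24 h; curves were fitted bidirectionally against DMSO.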
# [2] = UKN2_HCS_IMR90_cell_viability: Viability Assessment in the University of Konstanz (UKN) Leist Lab Neural Crest Cell Migration Assay in human induced IMR90 Pluripotent Stem Cells (UKN2) (AID 2284233; active = hit-call score of the fitted dose curve at least 0.9, where 1 is the maximum; inactive = score below 0.9;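 note: cells exposed to compound for 24 h after a 24 h migration phase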)
# Procedure: UKN2_HCS_IMR90 is a cell-based, multiplexed-readout assay screening for neural crest cell migration and cell viability that uses IMR90 (neural crest cells differentiated from iPSC), a human embryo cell line, with measurements taken at […] after chemical dosing in a microplate: 96-well plate. UKN2, also known as cMINC, is an assay that uses IMR90 cells (neural crest cells differentiated from iPSC) as a model of neural crest cell migration. 24 hr after cell seeding, cell migration was initiated and proceeded for 24 hr. Then, chemical was applied, and after 24 hr of exposure migration and viability were assessed using high-content imaging of cells stained with calcein-AM and Hoechst H-33342.UKN2_HCS_IMR90_cell_viability is an assay component measured from the UKN2_HCS_IMR90 assay. It is designed to make measurements of enzyme activity, a form of viability reporter, as detected with Fluorescence intensity signals by HCS Fluorescent Imaging.The assay endpoint UKN2_HCS_IMR90_cell_viability was analyzed with bidirectional fitting relative to DMSO as the negative control and baseline of activity. Using a type of viability reporter, gain or loss-of-signal activity can be used to understand viability effects. […]
# The wells are coated with PLO/laminin/fibronectin. […] Quantification of migration and viability is done by high content imaging analysis.
# [3] = CCTE_Mundy_HCI_Cortical_NOG_NeuronCount: CCTE's Neurite Outgrowth Assay in rat cortical cells for Neuron Count, Mundy Lab (AID 2284236);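 note: neurons counted by imaging betaIII-tubulin and Hoechst stained cortical cells; cells exposed to compound for about 48 hours before fixation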
# How it was run: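 Read-out: neuron number by high-content imaging of betaIII-tubulin (Alexa Fluor-488) and Hoechst-labelled rat primary cortical cells.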
# [4] = CCTE_Mundy_HCI_hNP1_CellTiter: CCTE's Cell Titer-Glo 2 Assay in human neuroprogenitor cells for Viability, Mundy Lab (AID 2284241);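 for AC50: a hit is a drop in ATP luminescence versus DMSO meaning reduced viability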
# How it was run: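 Human neural progenitor cells (hNP1, WA09-derived) were plated on poly-L-ornithine/laminin and grown 40 to 44 hours at 37 °C, 5% CO2 before chemical addition. Twenty-four hours later, ATP was measured by CellTiter-Glo luminescence; loss of signal versus DMSO indicates reduced viability.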
# [5] = TAMU_HCS_1.5hr_SingleDonor1434_Cytotoxicity: Cytotoxicity Assessment using High-content Screening (HCS) Fluorescent Imaging for the Texas A&M University (TAMU) 1.5-hr Human Induced Pluripotent Stem Cell (iPSC)-derived Cardiotoxicity Assay (AID 2284234)
# How it was run: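 Human iPSC-derived cardiomyocytes dosed at 0.2, 1, 10, 100 uM final (0.5% DMSO) for 90 min at 37 C. Hoechst 33342-stained nuclei counted by 10x high-content imaging; POD is EC10, a 10% drop in total cell count versus DMSO.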
# [6] = TAMU_PeakParms_SingleDonor1434_QT: Texas A&M University (TAMU) 1.5-hr Human Induced Pluripotent Stem Cell (iPSC)-derived Cardiomyocytes Calcium (Ca+2) Flux Assay for Cardiotoxicity: QT (decay-rise ratio) (AID 2284235)
# Procedure: TAMU_PeakParms is a cell-based, multiplexed-readout assay that uses iPSC-derived cardiomyocytes with measurements taken at 1.5 hours after chemical dosing in a microplate: 384-well plate.TAMU_PeakParms_SingleDonor1434_QT is a phenotype derived from the decay.rise.ratio.avg parameter and uses an EC05 as its POD (5% increase in decay/rise ratio, compared to controls). Decay.Rise.Ratio.Average measures as the average ratio between the rise time and the decay time of the calcium flux, using Fluorescence intensity as a functional reporter from Calcium (Ca+2) flux assay technology. Before modeling, data is preprocessed to remove data points where there is a cessation of beating (where peak.freq.avg equals 0) and data points after they develop of a severe notch phenotype in order to avoid capturing non monotonic effects related to an advanced pathology.Data from the assay component TAMU_PeakParms_SingleDonor1434_QT was analyzed into 1 assay endpoints. This assay endpoint, TAMU_PeakParms_SingleDonor1434_QT_Prolongation, was analyzed in the positive analysis fitting direction relative to DMSO as the negative control and baseline of activity. Using a type of functional reporter, gain-of-signal activity can be used to understand changes in the cardiac function. […]
smiles,measurement,setting,value
Nc1ncn([C@@H]2O[C@H](CO)[C@@H](O)[C@H]2O)c(=O)n1,AC50,[1],16.5 µM (active)
same,AC50,[2],6.91 µM (active)
same,outcome,[2],inactive
same,outcome,[3],inactive
same,AC50,[4],2.78 µM (active)
same,outcome,[4],inactive
c1ccc2c(c1)ccc1cc3c(ccc4ccccc43)cc12,outcome,[5],inactive
O=C(O)CCCC[C@@H]1SC[C@@H]2NC(=O)N[C@@H]21,outcome,[6],inactive
CC1(C)S[C@@H]2[C@H](NC(=O)COc3ccccc3)C(=O)N2[C@H]1C(=O)O,outcome,[3],inactive
N[C@H]1C(O)O[C@H](CO)[C@H](O)[C@@H]1O (stereo not given in full),outcome,[4],inactive
